This note sets out measurements from PubChem BioAssay AID488890 (Southern Research Specialized Biocontainment Screening …, 2010).

The whole screen tested about 320,000 compounds, of which about 1,300 (0.41%) were called active. Inconclusive results (about 3%) are left out. The rule behind the calls is not given here. These entries were drawn from the full list. Results with a measured potency or affinity are listed apart.

The nature of the assay: growth inhibition of non-replicating M. tuberculosis (AID 488890).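 Note: plate controls were DMSO cells for no effect and high antibiotic wells for full effect.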 Conditions: Mycobacterium tuberculosis non-replicating, at 25 µM, stronger effect = higher value.
On to `Cc1cc(C)c2nc(NNC(=O)c3ccc(S(=O)(=O)N4CCCC(C)C4)cc3)sc2c1` (configuration not stated), for which the inhibition was -16.4%.

Consider `COc1ccccc1NC(=O)c1ccc(CSc2ccccc2)o1`, for which the inhibition was found to be 68.3%.

For the molecule `O=C(Nc1ccc(F)cc1)c1ccc(CSc2ccccc2)o1`, the inhibition was 77.5%.

Regarding `CN1CCN(c2nc3c(c(=O)[nH]c(=O)n3C)n2Cc2ccccc2F)CC1`, the inhibition is -2.87%.

With `Cc1ccc(S(=O)(=O)ON=C2CCN(S(=O)(=O)c3ccccc3)CC2)cc1`, the inhibition was -9.7%.

As for `COc1ccc(S(=O)(=O)/N=C2/C=CC(=O)C(C)=C2C)cc1`, the inhibition worked out at 24.9%.

Turning to `Cc1ccc2c(c1)/C(=N/OS(=O)(=O)c1ccccc1)CCS2`, the inhibition was determined as 1.31%.

Consider `CC1=C/C(=N\OC(=O)/C=C/c2ccccc2)C(C)=CC1=O`, for which the inhibition amounted to 54.5%.

Take `CC(Cc1cccnc1)NC(=O)c1cc(COc2ccc(F)cc2Cl)on1` (configuration not stated): the inhibition worked out at 15.8%.

In the case of `CCN(CC)c1ccc(S(=O)(=O)N2CCOCC2)cc1NC(=O)CNCc1ccccc1`, the inhibition is -9.09%.

As to `COc1cccc(C=NCCNC(=O)c2nonc2N)c1O`, the inhibition is -21.9%.

With `Nc1nonc1C(=O)NCCN=Cc1ccccc1O`, the inhibition was -0.48%.

For `COc1ccccc1C1C(C(=O)c2ccco2)=C(O)C(=O)N1c1cc(C)on1` (configuration not stated), the inhibition worked out at 16.5%.

In the case of `CN1C(=O)Cn2c1nc1ccccc12`, the inhibition was -4.7%.

As to `COc1cc(/C=N/NC(=O)CCC(=O)Nc2ccc(C)cc2)ccc1O`, the inhibition worked out at 2.61%.

Consider `C=CCn1c(CCNC(=O)c2cccs2)nnc1SCC(=O)Nc1cccc(Cl)c1C`, for which the inhibition was found to be 40.6%.

As for `Cc1ccc(C)c(NC(=O)CN(C)C(=O)CN2C(=O)NC3(CCc4ccccc43)C2=O)c1` (configuration not stated), the inhibition was 18.4%.

As to `Cc1ccc2cccc(NS(=O)(=O)c3ccccc3)c2n1`, the inhibition worked out at 64.3%.

In the case of `Cc1cc(C)n(-c2cccc3cccnc23)n1`, the inhibition was -3.86%.

Regarding `CCOC(=O)N1CCC(NC(=O)C2CCN(C(=O)c3cc4oc(C)cc4n3Cc3c(F)cccc3Cl)CC2)CC1`, the inhibition is 5.49%.

As to `CCc1nc2nc(C)c(NS(=O)(=O)c3cccs3)c(=O)n2[nH]1`, the inhibition was -14.6%.

In the case of `NC(=O)NC(=O)COC(=O)c1sc2ccccc2c1Cl`, the inhibition was determined as 1.75%.

Turning to `Cc1cnc(NC(=O)c2sc3ccccc3c2Cl)s1`, the inhibition is -6.31%.

For `COCc1nnc(NC(=O)c2sc3ccccc3c2Cl)s1`, the inhibition came to 37.3%.

Turning to `NC(=O)COC(=O)CNC(=O)c1sc2ccccc2c1Cl`, the inhibition turned out to be 8.7%.

For `CN(C(=O)COC(=O)c1n[nH]c(=O)c2ccccc12)c1ccccc1`, the inhibition is -7.8%.

Consider `Cc1cc(F)ccc1NC(=O)C1CCCO1` (configuration not stated), for which the inhibition is -3.85%.

As for `COc1ccc(NC(=O)NNC(=O)c2ccc3ccccc3c2)cc1OC`, the inhibition is -2.52%.

As for `COc1ccc(/C=N\Nc2ccc([N+](=O)[O-])cc2[N+](=O)[O-])c(C(=O)O)c1OC`, the inhibition worked out at 39.2%.

For `Nc1c(N(CCC2=CCCCC2)C(=O)c2ccc([N+](=O)[O-])o2)c(=O)[nH]c(=O)n1Cc1ccccc1`, the inhibition is 38.8%.

`N#CC/C(N)=N/NC(=O)CCCNc1ncc(C(F)(F)F)cc1Cl`: the inhibition stood at 0.45%.

For `COc1ccc(Br)cc1/C(C)=N/NC1=NCCN1`, the inhibition worked out at 21.5%.

Consider `CCOc1ccc(Br)cc1/C(C)=N\NC1=NCCN1`, for which the inhibition turned out to be 38%.

Take `O=C1Nc2c(c(=O)[nH]c(=O)n2-c2ccc(F)cc2)C1(NS(=O)(=O)c1ccccc1)C(F)(F)F` (configuration not stated): the inhibition is -0.54%.

On to `CCCCCCn1c(=O)c(C(=O)Nc2ncccc2O)c(O)c2ccccc21`, for which the inhibition was 67.8%.

Turning to `CCn1c(=O)c(C(=O)Nc2ncccc2O)c(O)c2ccccc21`, the inhibition stood at 23.7%.

In the case of `CCCn1c(=O)c(C(=O)Nc2ncccc2O)c(O)c2ccccc21`, the inhibition is 66.8%.

As to `CCn1c(=O)c(C(=O)Nc2ccccn2)c(O)c2ccccc21`, the inhibition was 27.7%.

For `C/C(CC(=O)Nc1ccc(Cl)cc1Cl)=N\NC(=O)C(=O)NCCO`, the inhibition is 24.8%.

Turning to `CCN(CC)C(=O)CSc1ccc(C(F)(F)F)cc1[N+](=O)[O-]`, the inhibition was -2.61%.

Turning to `CCOc1ccc(/C=N/NC(=S)NC2CC3CC2C2C=CCC32)cc1` (configuration not stated), the inhibition was -7.06%.

For `O=C(CNC(=O)c1[nH]cnc1C(=O)NC(c1ccccc1)c1ccccc1)OCc1ccccc1`, the inhibition is 44.5%.

`Cc1nc(CNS(=O)(=O)c2ccccc2F)cs1`: the inhibition was -17.8%.

As for `CCN(CCCNC(=O)C1c2ccccc2C(=O)N(CCOC)C1c1ccc(F)cc1)Cc1ccccc1` (configuration not stated), the inhibition was 1.48%.

Consider `CC12CN3CC(C)(CN(C1)C3c1ccc([N+](=O)[O-])o1)C2=O` (configuration not stated), for which the inhibition worked out at 18.6%.

On to `CCC12CN3CC(CC)(CN(C1)C3c1ccc([N+](=O)[O-])o1)C2=O` (configuration not stated), for which the inhibition was 38.4%.

In the case of `C/C(=N\NC(=O)c1ccc2c(c1)OCO2)c1ccc(C(=O)O)s1`, the inhibition was -9.87%.

For the molecule `COc1ccc(NC(=O)CN(C)C(=O)c2ccc(-c3ccccc3Cl)o2)cc1`, the inhibition was found to be 12.7%.

As to `CSc1nc(-c2ccco2)nn1C(=O)c1ccc(C)cc1`, the inhibition stood at 8.76%.

As to `CC(C)(C)OC(=O)NCCc1nnc(SCc2ccc(Cl)cc2)o1`, the inhibition worked out at 64.8%.

In the case of `CC(C)(C)OC(=O)NCCc1nnc(SCc2ccc(Cl)cc2Cl)o1`, the inhibition is 41.4%.

For the molecule `CCOC(=O)c1nnc(-c2cccs2)nc1Oc1ccc(Cl)cc1`, the inhibition was -0.21%.

For the molecule `COc1ccc(OC(=O)c2cn(C)nc2C(F)(F)F)cc1`, the inhibition was found to be 12.6%.

With `CCCCN(CCCC)Cc1ccc(N)cc1`, the inhibition came out at 19.4%.

As for `CCN(C/C=C/c1ccccc1OC)Cc1ccccc1`, the inhibition was 27.1%.

For `CCOC(=O)C1CCCN(S(=O)(=O)c2c(C)noc2C)C1` (configuration not stated), the inhibition was -14.5%.

On to `CC(C)CN(C(=O)COC(=O)c1cccn1C)c1c(N)n(Cc2ccccc2)c(=O)[nH]c1=O`, for which the inhibition was found to be 16.9%.

`CC(=O)Oc1ccc(/C=C2/Oc3ccccc3C2=O)cc1`: the inhibition came to 36%.

For `CCOC(=O)Oc1ccc(/C=C2\N=C(C)OC2=O)cc1`, the inhibition is -12.5%.

Consider `COc1ncnc(OC)c1S(=O)(=O)NCc1ccccc1`, for which the inhibition is -2.39%.

`CCOc1ccc(CC(=O)N/N=C/c2cccnc2)cc1`: the inhibition is -5.71%.

`CCOc1ccc(OCc2cccc(C(=O)N/N=C/c3cccnc3)c2)cc1`: the inhibition was found to be 59.6%.

For `Cc1[nH]n2cnnc2c(=O)c1Br`, the inhibition was -1.45%.

For the molecule `COc1ccc(-c2nc(NC(=O)Cn3cnnn3)sc2C)cc1`, the inhibition was 13.2%.

Consider `CCc1cc(C(=O)OCC(=O)N2CCC(c3ccccc3)=N2)sc1C`, for which the inhibition turned out to be 65.9%.

Take `Cc1cc(C(=O)OCC(=O)N2CCC(c3ccccc3)=N2)ccc1[N+](=O)[O-]`: the inhibition came out at 22.1%.

Turning to `O=C(Cc1ccccc1[N+](=O)[O-])OCC(=O)c1c[nH]c2ccccc12`, the inhibition stood at 4.48%.

As for `O=C(OCC(=O)c1c[nH]c2ccccc12)c1cccc([N+](=O)[O-])c1`, the inhibition is -14.6%.

For `CCOC(=O)c1c(C)[nH]c(C)c1C(=O)COC(=O)/C=C/c1ccccc1[N+](=O)[O-]`, the inhibition was 46.8%.

With `CCOC(=O)c1c(C)[nH]c(C)c1C(=O)COC(=O)c1cccs1`, the inhibition is 28.9%.

Turning to `Cc1[nH]c2ccccc2c1C(=O)COC(=O)c1ccccc1O`, the inhibition came out at 31.1%.

In the case of `Cc1cccc(C(=O)OCC(=O)c2c(C)[nH]c3ccccc23)c1O`, the inhibition worked out at 3.19%.

Regarding `O=C(NCCCCl)C1CC(=O)N(CCc2ccc(F)cc2)C1` (configuration not stated), the inhibition is 5.65%.

For `O=C(O)c1cc(N2C(=O)C3CCCCC3C2=O)ccc1NCc1cccnc1` (configuration not stated), the inhibition was determined as 4.47%.

Regarding `CCN(CC)C(=O)Cn1cc(C(=O)C(=O)NCc2cccnc2)c2ccccc21`, the inhibition is -4.61%.

Consider `COc1cc(OC)cc(C(C(=O)NC2CCCCC2)N(C(=O)c2ccno2)c2ccccc2)c1` (configuration not stated), for which the inhibition was 8.21%.

For `Cc1ccc(CN2CC(C(=O)Nc3ncccc3C)CC2=O)cc1` (configuration not stated), the inhibition is -7.14%.

Regarding `COc1cccc(/C=N/NC(=O)c2nnn(-c3nonc3N)c2-c2cccs2)c1`, the inhibition turned out to be 7.66%.

Take `COc1ccc(C(=O)COC(=O)c2ccc(OC)c(OC)c2)cc1OC`: the inhibition was 3.56%.

Regarding `COc1ccc(C(=O)OCC(=O)Nc2ncc([N+](=O)[O-])s2)cc1OC`, the inhibition was -11.2%.

`O=C(CSc1nc(=O)n(CCCN2CCOCC2)c2c1CCCC2)Nc1ccccc1Cl`: the inhibition was found to be 11.7%.

As to `CC(C)(C)c1ccc(OCCC(=O)NC2=NCCS2)cc1`, the inhibition worked out at 66.8%.

`CCOc1ccc(OCCCC(=O)NC2=NCCS2)cc1`: the inhibition was determined as 40.7%.

Consider `CCn1c(C)nc2c(=O)oc3ccccc3c21`, for which the inhibition was -3.87%.

In the case of `CC(C)Cn1cnc2c(=O)oc3ccccc3c21`, the inhibition is -17.9%.

For `Cc1ccc(-n2nnc3c(=O)oc4ccccc4c32)cc1`, the inhibition was determined as 6.67%.

Turning to `O=c1oc2ccccc2c2c1nnn2CCO`, the inhibition was 97.3%.

`CN(C)CCn1nnc2c(=O)oc3ccccc3c21`: the inhibition was -13.7%.

Consider `CCC(C)n1cnc2c(=O)oc3ccccc3c21` (configuration not stated), for which the inhibition was -10.2%.

Regarding `CSc1n[nH]c(/N=C/c2oc(O)c3ccccc23)n1`, the inhibition is -21.1%.

Regarding `O=C(CNC(=O)c1ccc(Cl)cc1)NC1CCCCC1`, the inhibition was -2.3%.

For the molecule `CN(CC(=O)Nc1ccc(N2CCOCC2)cc1)C(=O)c1cc(F)c(F)cc1Cl`, the inhibition was -5.8%.

As for `CCc1ccc(C(=O)COC(=O)CNC(=O)Cc2ccccc2)cc1`, the inhibition came to 47.9%.

As to `Cc1csc(N2CCCC2c2nc3cc(Cl)c(N4CCCCC4)cc3n2CCOCCO)n1` (configuration not stated), the inhibition came out at 5.44%.

As for `CNCc1ccccc1OCc1ccccc1F`, the inhibition was 8.9%.

In the case of `CC(=O)Oc1ccc2nc(-c3ccco3)oc(=O)c2c1`, the inhibition worked out at 42%.

Consider `N#Cc1ccc(OCC(=O)Nc2ccncc2)cc1`, for which the inhibition came to 46.2%.

In the case of `O=C(COc1ccc([N+](=O)[O-])cc1)Nc1cccnc1`, the inhibition stood at 51.3%.

In the case of `N#Cc1ccc(OCC(=O)Nc2nc(-c3cccnc3)cs2)cc1`, the inhibition was -5.75%.

Turning to `O=C(CCCOc1ccccc1)Nc1cccnc1`, the inhibition is 44.6%.

With `COc1ccc(/C=N/NC(=O)c2ccc3c(c2)OCO3)c(C(=O)O)c1OC`, the inhibition came out at 37.5%.

As to `NS(=O)(=O)c1ccc(CCNC(=S)Nc2ccc(F)cc2)cc1`, the inhibition is 30%.

Turning to `O=C(c1cccc(F)c1)N1CCN(C(=O)C2CC2)CC1`, the inhibition amounted to 0.47%.

As to `C[C@@H]1CN([C@H](C)CO)C(=O)c2cc(NC(=O)C3CCCCC3)ccc2O[C@@H]1CN(C)Cc1ccc(C(F)(F)F)cc1`, the inhibition was 28%.

`CC(=O)c1ccc(NC(=O)Cc2cccs2)cc1`: the inhibition worked out at 47%.

As to `COC(=O)C1=C(c2ccc(F)cc2OCc2ccccc2)C[C@@H]2CC[C@H]1N2C(=O)NC1CCCCC1`, the inhibition was determined as 39.2%.

With `COc1ccc(/C(C)=N/Nc2nc3ccccc3nc2C)cc1`, the inhibition is -2.93%.

Consider `COc1ccc(/C(C)=N/Nc2nc3ccccc3nc2C)cc1OC`, for which the inhibition came to 18.1%.

As to `N#Cc1ccc(COC(=O)c2cccnc2Cl)cc1`, the inhibition was determined as 57%.

Turning to `Cc1ccc(-c2cc(C(F)(F)F)n3ncc(C(=O)N4CCCc5ccccc54)c3n2)cc1`, the inhibition was found to be 9.06%.

With `COC(=O)c1ccc(/C=C/C(=O)OCC(=O)NCc2cccs2)cc1`, the inhibition stood at 13.7%.

`CC1CN(C(=O)c2cccs2)CC(C)O1` (configuration not stated): the inhibition was -2.97%.

Take `CN1CCC(NC(=O)c2cccs2)CC1`: the inhibition is -14.8%.

`CN1CC(C(=O)c2ccccc2)C(C(=O)c2ccccc2)C1` (configuration not stated): the inhibition came out at 14.7%.

For the molecule `CN1CCCC(C(=O)c2ccc(Cl)cc2)C1` (configuration not stated), the inhibition was found to be 2.9%.

`CN1CC(C(=O)c2ccc(Cl)cc2)C(c2ccc(Cl)cc2Cl)C1` (configuration not stated): the inhibition came out at 55.7%.

Take `CN1CCCC(C(=O)c2ccccc2)C1` (configuration not stated): the inhibition was -7.66%.
